The campaign covered roughly 5,500 compounds. About 2,000 (36%) were called active. Inconclusive results (about 18%) are left out. No stated cut-off is given here; in the data, active means normalized growth mostly below about 0.91 (no sharp cut-off); inconclusive means no clear call, values can overlap the other calls; inactive means mostly above about 0.92. The list shows a part of the results.
Assay: chemical genetic growth profiling, strain panel (AID 1159580);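 further: tested at 20 µM; growth read once vehicle control cultures reached saturation at 30 °C; 1 = growth at the plate median or of vehicle wells; lower values mean less growth of the strain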
Conditions: growth OD

Measured: normalized growth

C1CCN2C[C@@H]3C[C@H](CN4CCCC[C@@H]34)[C@H]2C1
inactive: S. cerevisiae deletion strains, locus YJR066W, strain TOR1, active compounds read low 0.988 | S. cerevisiae deletion strains, locus YJR075W, strain HOC1, active compounds read low 1.01 | S. cerevisiae deletion strains, locus YKL009W, strain mrt4, active compounds read low 0.994 | S. cerevisiae deletion strains, locus YKL068W, active compounds read low 0.999 | S. cerevisiae deletion strains, locus YKL085W, strain MDH1 (second series), active compounds read low 1.02 | S. cerevisiae deletion strains, locus YKL085W, strain MDH1, active compounds read low 1.02 | S. cerevisiae deletion strains, locus YKL160W, strain elf1, active compounds read low 0.987 | S. cerevisiae deletion strains, locus YKL190W, strain CNB1, active compounds read low 1.02 | S. cerevisiae deletion strains, locus YKR001C, strain vps1, active compounds read low 0.996 | S. cerevisiae deletion strains, locus YKR026C, strain gcn3, active compounds read low 1.01 | S. cerevisiae deletion strains, locus YKR091W, strain srl3, active compounds read low 1 | S. cerevisiae deletion strains, locus YLL001W, strain dnm1, active compounds read low 0.999 | S. cerevisiae deletion strains, locus YLL026W, active compounds read low 1.01 | S. cerevisiae deletion strains, locus YLL041C, strain sdh2, active compounds read low 0.999 | S. cerevisiae deletion strains, locus YLR027C, strain aat2, active compounds read low 0.992 | S. cerevisiae deletion strains, locus YLR039C, strain RIC1, active compounds read low 1.06 | S. cerevisiae deletion strains, locus YLR058C, strain SHM2, active compounds read low 1.01 | S. cerevisiae deletion strains, locus YLR102C, strain apc9, active compounds read low 0.993 | S. cerevisiae deletion strains, locus YLR113W, strain HOG1, active compounds read low 1.01 | S. cerevisiae deletion strains, locus YLR221C, strain rsa3, active compounds read low 1.03 | S. cerevisiae deletion strains, locus YLR258W, strain gsy2, active compounds read low 1.01 | S. cerevisiae deletion strains, locus YLR262C, strain YPT6 (second series), active compounds read low 1.04 | S. cerevisiae deletion strains, locus YLR262C, strain YPT6, active compounds read low 1.1 | S. cerevisiae deletion strains, locus YLR268W, strain sec22, active compounds read low 0.996 | S. cerevisiae deletion strains, locus YLR320W, strain mms22, active compounds read low 1.04 | S. cerevisiae deletion strains, locus YLR330W, strain CHS5, active compounds read low 1.02 | S. cerevisiae deletion strains, locus YLR342W, strain FKS1 (second series), active compounds read low 0.996 | S. cerevisiae deletion strains, locus YLR342W, strain FKS1, active compounds read low 1 | S. cerevisiae deletion strains, locus YLR357W, strain rsc2, active compounds read low 1.02 | S. cerevisiae deletion strains, locus YLR370C, strain arc18, active compounds read low 1.01 | S. cerevisiae deletion strains, locus YLR371W, strain rom2, active compounds read low 0.999 | S. cerevisiae deletion strains, locus YLR384C, strain iki3, active compounds read low 1.01 | S. cerevisiae deletion strains, locus YLR418C, strain cdc73, active compounds read low 0.98 | S. cerevisiae deletion strains, locus YML016C, strain PPZ1, active compounds read low 0.997 | S. cerevisiae deletion strains, locus YML032C, strain rad52, active compounds read low 0.994 | S. cerevisiae deletion strains, locus YML120C, strain ndi1, active compounds read low 1.01 | S. cerevisiae deletion strains, locus YML124C, strain tub3, active compounds read low 1.01 | S. cerevisiae deletion strains, locus YMR058W, strain fet3, active compounds read low 1.01 | S. cerevisiae deletion strains, locus YMR078C, strain ctf18, active compounds read low 1 | S. cerevisiae deletion strains, locus YMR125W, strain sto1, active compounds read low 0.995 | S. cerevisiae deletion strains, locus YMR129W, active compounds read low 1.03 | S. cerevisiae deletion strains, locus YMR205C, strain PFK2, active compounds read low 0.997 | S. cerevisiae deletion strains, locus YMR223W, strain ubp8, active compounds read low 1.01 | S. cerevisiae deletion strains, locus YMR231W, strain pep5, active compounds read low 1.01 | S. cerevisiae deletion strains, locus YMR307W, strain GAS1, active compounds read low 1.02 | S. cerevisiae deletion strains, locus YNL067W, strain RPL9B, active compounds read low 1.01 | S. cerevisiae deletion strains, locus YNL071W, strain lat1, active compounds read low 1.01 | S. cerevisiae deletion strains, locus YNL153C, strain GIM3, active compounds read low 1.01 | S. cerevisiae deletion strains, locus YNL183C, strain NPR1, active compounds read low 0.98 | S. cerevisiae deletion strains, locus YNL209W, strain ssb2, active compounds read low 1.01 | S. cerevisiae deletion strains, locus YNL233W, strain BNI4, active compounds read low 1.01 | S. cerevisiae deletion strains, locus YNL248C, strain rpa49, active compounds read low 1.03 | S. cerevisiae deletion strains, locus YNL250W, strain rad50, active compounds read low 1.02 | S. cerevisiae deletion strains, locus YNL271C, strain bni1, active compounds read low 1.01 | S. cerevisiae deletion strains, locus YNL298W, strain CLA4, active compounds read low 0.994 | S. cerevisiae deletion strains, locus YNL307C, strain MCK1, active compounds read low 1.01 | S. cerevisiae deletion strains, locus YNL322C, strain KRE1 (second series), active compounds read low 1.01 | S. cerevisiae deletion strains, locus YNR049C, strain mso1, active compounds read low 1.01 | S. cerevisiae deletion strains, locus YNR052C, strain pop2, active compounds read low 1.02 | S. cerevisiae deletion strains, locus YOL006C, strain TOP1, active compounds read low 1.08 | S. cerevisiae deletion strains, locus YOL012C, strain htz1 1.61 | S. cerevisiae deletion strains, locus YOL147C, strain pex11, active compounds read low 1 | S. cerevisiae deletion strains, locus YOR001W, strain rrp6, active compounds read low 1.02 | S. cerevisiae deletion strains, locus YOR061W, strain CKA2, active compounds read low 1.01 | S. cerevisiae deletion strains, locus YOR069W, strain VPS5, active compounds read low 1 | S. cerevisiae deletion strains, locus YOR070C, strain gyp1, active compounds read low 1.02 | S. cerevisiae deletion strains, locus YOR080W, strain dia2, active compounds read low 0.999 | S. cerevisiae deletion strains, locus YOR083W, strain WHI5, active compounds read low 0.979 | S. cerevisiae deletion strains, locus YOR106W, strain vam3, active compounds read low 1 | S. cerevisiae deletion strains, locus YOR136W, strain idh2, active compounds read low 0.998 | S. cerevisiae deletion strains, locus YOR144C, strain elg1, active compounds read low 0.989 | S. cerevisiae deletion strains, locus YOR184W, strain ser1, active compounds read low 0.995 | S. cerevisiae deletion strains, locus YOR231W, strain MKK1, active compounds read low 1.03 | S. cerevisiae deletion strains, locus YOR265W, strain rbl2, active compounds read low 1 | S. cerevisiae deletion strains, locus YOR270C, strain vph1, active compounds read low 1.05 | S. cerevisiae deletion strains, locus YOR290C, strain snf2, active compounds read low 0.979 | S. cerevisiae deletion strains, locus YOR316C, strain cot1, active compounds read low 1 | S. cerevisiae deletion strains, locus YPL051W, strain arl3, active compounds read low 0.999 | S. cerevisiae deletion strains, locus YPL055C, strain LGE1, active compounds read low 1.02 | S. cerevisiae deletion strains, locus YPL078C, strain atp4, active compounds read low 0.978 | S. cerevisiae deletion strains, locus YPL106C, strain sse1, active compounds read low 1.01 | S. cerevisiae deletion strains, locus YPL240C, strain hsp82, active compounds read low 0.999 | S. cerevisiae deletion strains, locus YPL241C, strain CIN2, active compounds read low 1 | S. cerevisiae deletion strains, locus YPL256C, strain CLN2, active compounds read low 1.06 | S. cerevisiae deletion strains, locus YPR119W, strain clb2, active compounds read low 0.999 | S. cerevisiae deletion strains, locus YPR141C, strain kar3, active compounds read low 1 | S. cerevisiae deletion strains, locus YPR163C, strain tif3, active compounds read low 1 | S. cerevisiae deletion strains, locus YPR167C, strain met16, active compounds read low 1.02 | S. cerevisiae deletion strains, strain wtn01, active compounds read low 1.01 | S. cerevisiae strains, strain wild type, active compounds read low 1.02

— PubChem BioAssay AID1159580 (chemical genetic matrix, 2015)
